The supplement of paper PMC10849652
The full data set covers some 8,800 targets. This sample favours those with a hit. About 0.5% of all pairs of compound and target were hits. A number with no mark means an inactive call.

How the values were obtained:
Assay in all cases: log2 fold change, soluble protein after heating vs DMSO (PISA); higher = thermal stabilisation; K562 lysate, 10 uM; active = over 0.2 and 3.5 SD of the protein, either way, in both replicates (recomputed)
[1] = compound: Cc1cn(-c2cc(NC(=O)c3ccc(C)c(Nc4nccc(-c5cccnc5)n4)c3)cc(C(F)(F)F)c2)cn1 [nilotinib]
Outline: (§1)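 The values are log-two fold changes in thermal stability compared with solvent controls and come from duplicates. They were obtained by TMTpro 16plex LC-MS/MS, with channel sums equalised, on the supernatant after 21,000xg for 90 min. That supernatant came from crude K562 extract at 1 mg/mL protein treated with 10 μM compound for 30 min, heated for 3 min across 48°C-58°C, pooled and brought to 0.5% NP-40 at 4°C.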

[2] = compound: Cc1nc(Nc2n[nH]c3c2CN(C(=O)N[C@H](CN(C)C)c2ccccc2)C3(C)C)c2sccc2n1
Outline: as §1

[3] = compound: Cc1nc(Nc2ncc(C(=O)Nc3c(C)cccc3Cl)s2)cc(N2CCN(CCO)CC2)n1 [dasatinib]
Outline: as §1

[4] = compound: Cc1ncc(-c2ccnc(Nc3ccc(S(C)(=O)=O)cc3)n2)n1C(C)C
Outline: as §1

[5] = compound: Cn1cc(-c2ccc3c(c2)CCN3C(=O)Cc2cccc(C(F)(F)F)c2)c2c(N)ncnc21
Outline: as §1

[6] = compound: Cn1cc(CNCC2CCN(c3ncc(C(=O)NO)cn3)CC2)c2ccccc21 [quisinostat]
Outline: as §1

[7] = compound: Cn1cncc1[C@@](N)(c1ccc(Cl)cc1)c1ccc2c(c1)c(-c1cccc(Cl)c1)cc(=O)n2C [tipifarnib]
Outline: as §1

[8] = compound: NC(=O)Nc1cc(-c2cccc(F)c2)sc1C(=O)N[C@H]1CCCNC1
Outline: as §1

[9] = compound: NC(=O)c1cnc(N[C@@H]2CCCC[C@@H]2N)nc1Nc1cccc(-n2nccn2)c1
Outline: as §1

[10] = compound: NC1(c2ccc(-c3nc4ccn5c(=O)[nH]nc5c4cc3-c3ccccc3)cc2)CCC1
Outline: as §1

Target: SAR1A (UniProt Q9NR31)
UniProt Q9NR31, sequence (Q9NR31 whole entry, looked up): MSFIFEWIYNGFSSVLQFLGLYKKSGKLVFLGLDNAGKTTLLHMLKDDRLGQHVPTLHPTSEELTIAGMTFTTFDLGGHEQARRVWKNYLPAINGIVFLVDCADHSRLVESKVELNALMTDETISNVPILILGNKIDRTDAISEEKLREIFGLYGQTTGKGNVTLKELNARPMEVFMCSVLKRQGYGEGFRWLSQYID
- log2 fold change [1]: 0.145
- log2 fold change [2]: 0.164
- log2 fold change [3]: 0.017
- log2 fold change [4]: -0.009
- log2 fold change [5]: 0.01
- log2 fold change [6]: 0.095
- log2 fold change [7]: -0.172
- log2 fold change [8]: -0.055
- log2 fold change [9]: -0.154
- log2 fold change [10]: -0.045

Target: RNF113A (UniProt O15541)
UniProt O15541, sequence (O15541 whole entry, looked up): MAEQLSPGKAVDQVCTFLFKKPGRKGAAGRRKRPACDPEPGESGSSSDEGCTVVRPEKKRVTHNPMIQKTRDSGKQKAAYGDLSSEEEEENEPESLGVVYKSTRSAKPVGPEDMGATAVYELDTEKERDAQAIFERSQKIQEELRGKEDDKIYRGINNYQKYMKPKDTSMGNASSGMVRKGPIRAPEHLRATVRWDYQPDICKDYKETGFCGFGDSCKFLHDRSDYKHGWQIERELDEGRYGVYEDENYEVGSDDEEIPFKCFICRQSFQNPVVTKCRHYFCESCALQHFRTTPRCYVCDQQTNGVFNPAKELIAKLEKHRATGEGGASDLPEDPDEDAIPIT
- log2 fold change [1]: 0.003
- log2 fold change [2]: -0.004
- log2 fold change [3]: -0.015
- log2 fold change [4]: 0.007
- log2 fold change [5]: 0.04
- log2 fold change [6]: 0.063
- log2 fold change [7]: -0.019
- log2 fold change [8]: -0.068
- log2 fold change [9]: -0.005
- log2 fold change [10]: -0.002

Target: RBM42 (UniProt Q9BTD8)
- log2 fold change [1]: 0.102
- log2 fold change [2]: -0.039
- log2 fold change [3]: -0.021
- log2 fold change [4]: 0.009
- log2 fold change [5]: -0.039
- log2 fold change [6]: -0.033
- log2 fold change [7]: 0.073
- log2 fold change [8]: -0.022
- log2 fold change [9]: -0.049
- log2 fold change [10]: 0.004

Target: SDHA (UniProt P31040)
- log2 fold change [1]: 0.035
- log2 fold change [2]: 0.009
- log2 fold change [3]: 0.016
- log2 fold change [4]: 0.004
- log2 fold change [5]: -0.033
- log2 fold change [6]: -0.022
- log2 fold change [7]: -0.034
- log2 fold change [8]: -0.037
- log2 fold change [9]: -0.013
- log2 fold change [10]: 0.007

Target: RBM8A (UniProt Q9Y5S9)
- log2 fold change [1]: -0.005
- log2 fold change [2]: 0.025
- log2 fold change [3]: 0.023
- log2 fold change [4]: 0.004
- log2 fold change [5]: 0.067
- log2 fold change [6]: 0.187
- log2 fold change [7]: 0.051
- log2 fold change [8]: -0.016
- log2 fold change [9]: 0
- log2 fold change [10]: 0.108

Target: S100A11 (UniProt P31949)
- log2 fold change [1]: 0.067
- log2 fold change [2]: 0.007
- log2 fold change [3]: 0.013
- log2 fold change [4]: 0.056
- log2 fold change [5]: -0.02
- log2 fold change [6]: 0.05
- log2 fold change [7]: 0.041
- log2 fold change [8]: -0.033
- log2 fold change [9]: 0
- log2 fold change [10]: -0.006

Target: RALGAPB (UniProt Q86X10)
- log2 fold change [1]: -0.022
- log2 fold change [2]: 0.029
- log2 fold change [3]: -0.026
- log2 fold change [4]: 0.026
- log2 fold change [5]: 0.015
- log2 fold change [6]: -0.048
- log2 fold change [7]: -0.021
- log2 fold change [8]: 0.053
- log2 fold change [9]: -0.019
- log2 fold change [10]: -0.044

Target: RFC2 (UniProt P35250)
UniProt P35250, sequence (P35250 whole entry, looked up): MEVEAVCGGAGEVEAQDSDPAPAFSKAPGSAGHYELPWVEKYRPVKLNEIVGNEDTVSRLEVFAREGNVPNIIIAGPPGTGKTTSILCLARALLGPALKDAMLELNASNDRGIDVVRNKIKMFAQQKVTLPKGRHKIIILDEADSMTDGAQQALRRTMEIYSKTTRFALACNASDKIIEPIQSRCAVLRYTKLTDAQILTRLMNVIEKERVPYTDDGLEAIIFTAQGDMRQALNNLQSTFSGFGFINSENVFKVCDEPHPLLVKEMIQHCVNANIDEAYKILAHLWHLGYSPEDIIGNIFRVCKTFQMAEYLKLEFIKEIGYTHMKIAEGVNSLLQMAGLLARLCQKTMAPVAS
- log2 fold change [1]: 0.005
- log2 fold change [2]: -0.018
- log2 fold change [3]: -0.027
- log2 fold change [4]: -0.012
- log2 fold change [5]: 0.062
- log2 fold change [6]: -0.04
- log2 fold change [7]: -0.014
- log2 fold change [8]: 0.036
- log2 fold change [9]: 0.014
- log2 fold change [10]: -0.05

Target: RNF168 (UniProt Q8IYW5)
- log2 fold change [1]: 0.144
- log2 fold change [2]: 0.085
- log2 fold change [3]: 0.064
- log2 fold change [4]: -0.186
- log2 fold change [5]: 0.006
- log2 fold change [6]: -0.019
- log2 fold change [7]: 0.016
- log2 fold change [8]: -0.009
- log2 fold change [9]: -0.02
- log2 fold change [10]: 0.018

Target: RHOU (UniProt Q7L0Q8)
UniProt Q7L0Q8, sequence (Q7L0Q8 whole entry, looked up): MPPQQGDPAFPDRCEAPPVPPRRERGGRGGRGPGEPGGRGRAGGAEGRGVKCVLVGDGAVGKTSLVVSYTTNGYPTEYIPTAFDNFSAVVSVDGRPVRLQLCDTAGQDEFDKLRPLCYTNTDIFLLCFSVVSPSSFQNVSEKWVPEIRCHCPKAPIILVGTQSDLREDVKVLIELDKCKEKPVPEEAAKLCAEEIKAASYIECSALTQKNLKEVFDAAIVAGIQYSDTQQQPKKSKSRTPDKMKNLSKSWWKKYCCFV
- log2 fold change [1]: -0.032
- log2 fold change [2]: -0.028
- log2 fold change [3]: -0.004
- log2 fold change [4]: 0.114
- log2 fold change [5]: 0.145
- log2 fold change [6]: -0.053
- log2 fold change [7]: 0.12
- log2 fold change [8]: 0.035
- log2 fold change [9]: -0.045
- log2 fold change [10]: 0.033

Target: RPS18 (UniProt P62269)
- log2 fold change [1]: 0.004
- log2 fold change [2]: -0.02
- log2 fold change [3]: -0.009
- log2 fold change [4]: -0.039
- log2 fold change [5]: -0.018
- log2 fold change [6]: 0
- log2 fold change [7]: 0.031
- log2 fold change [8]: -0.018
- log2 fold change [9]: 0.014
- log2 fold change [10]: -0.006

Target: RAC2 (UniProt P15153)
- log2 fold change [1]: -0.025
- log2 fold change [2]: -0.076
- log2 fold change [3]: -0.068
- log2 fold change [4]: 0.015
- log2 fold change [5]: -0.093
- log2 fold change [6]: 0.021
- log2 fold change [7]: 0
- log2 fold change [8]: 0.001
- log2 fold change [9]: 0.04
- log2 fold change [10]: 0.017

Target: RPL31 (UniProt P62899)
- log2 fold change [1]: 0.007
- log2 fold change [2]: -0.034
- log2 fold change [3]: 0.046
- log2 fold change [4]: -0.036
- log2 fold change [5]: -0.038
- log2 fold change [6]: 0.043
- log2 fold change [7]: 0.021
- log2 fold change [8]: -0.004
- log2 fold change [9]: -0.018
- log2 fold change [10]: 0.005

Target: RAPGEF2, A0A2R8YGD3
- log2 fold change [1]: -0.032
- log2 fold change [2]: 0.027
- log2 fold change [3]: 0.052
- log2 fold change [4]: -0.036
- log2 fold change [5]: 0.008
- log2 fold change [6]: -0.018
- log2 fold change [7]: -0.017
- log2 fold change [8]: 0.054
- log2 fold change [9]: -0.02
- log2 fold change [10]: 0.024

Target: RNPC3 (UniProt Q96LT9)
UniProt Q96LT9, sequence (Q96LT9 whole entry, looked up): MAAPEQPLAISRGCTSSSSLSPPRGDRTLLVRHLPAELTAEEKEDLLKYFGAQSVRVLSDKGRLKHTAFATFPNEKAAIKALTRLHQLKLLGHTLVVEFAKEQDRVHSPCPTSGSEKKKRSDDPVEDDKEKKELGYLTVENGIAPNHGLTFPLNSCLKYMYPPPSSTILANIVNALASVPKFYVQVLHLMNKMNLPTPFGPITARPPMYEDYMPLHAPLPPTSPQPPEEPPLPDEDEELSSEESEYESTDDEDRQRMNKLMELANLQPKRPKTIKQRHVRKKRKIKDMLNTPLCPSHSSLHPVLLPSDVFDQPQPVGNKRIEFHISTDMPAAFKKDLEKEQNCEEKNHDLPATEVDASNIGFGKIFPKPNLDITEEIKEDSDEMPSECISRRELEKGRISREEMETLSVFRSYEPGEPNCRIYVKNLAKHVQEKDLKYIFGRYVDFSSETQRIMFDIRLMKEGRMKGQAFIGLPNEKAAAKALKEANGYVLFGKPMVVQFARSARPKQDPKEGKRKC
- log2 fold change [1]: -0.104
- log2 fold change [2]: 0.069
- log2 fold change [3]: 0.042
- log2 fold change [4]: 0.01
- log2 fold change [5]: -0.061
- log2 fold change [6]: -0.071
- log2 fold change [7]: -0.075
- log2 fold change [8]: -0.063
- log2 fold change [9]: -0.056
- log2 fold change [10]: 0.06

Target: RPL28 (UniProt P46779)
- log2 fold change [1]: -0.018
- log2 fold change [2]: -0.011
- log2 fold change [3]: 0.009
- log2 fold change [4]: -0.015
- log2 fold change [5]: -0.005
- log2 fold change [6]: 0.08
- log2 fold change [7]: 0.002
- log2 fold change [8]: -0.028
- log2 fold change [9]: -0.011
- log2 fold change [10]: -0.023

Target: REL isoform 2 (UniProt Q04864)
UniProt Q04864, sequence (Q04864 whole entry, looked up): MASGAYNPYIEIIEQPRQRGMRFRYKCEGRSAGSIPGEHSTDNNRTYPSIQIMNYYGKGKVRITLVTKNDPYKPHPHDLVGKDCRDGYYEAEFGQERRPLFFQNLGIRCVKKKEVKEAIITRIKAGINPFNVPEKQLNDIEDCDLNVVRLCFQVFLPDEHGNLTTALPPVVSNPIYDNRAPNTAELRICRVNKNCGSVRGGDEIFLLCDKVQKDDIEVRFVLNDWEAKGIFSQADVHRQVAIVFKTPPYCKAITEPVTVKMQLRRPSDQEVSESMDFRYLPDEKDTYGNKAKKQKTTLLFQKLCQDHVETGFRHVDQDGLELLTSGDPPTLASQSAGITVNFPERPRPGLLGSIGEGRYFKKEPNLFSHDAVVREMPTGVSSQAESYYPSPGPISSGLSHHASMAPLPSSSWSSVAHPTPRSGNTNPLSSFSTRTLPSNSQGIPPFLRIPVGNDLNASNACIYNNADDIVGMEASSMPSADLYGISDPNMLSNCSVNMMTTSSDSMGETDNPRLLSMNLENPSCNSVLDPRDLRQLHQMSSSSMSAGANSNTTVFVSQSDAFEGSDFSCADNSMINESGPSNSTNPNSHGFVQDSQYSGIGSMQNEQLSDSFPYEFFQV
- log2 fold change [1]: 0.009
- log2 fold change [2]: -0.032
- log2 fold change [3]: -0.015
- log2 fold change [4]: -0.041
- log2 fold change [5]: 0.056
- log2 fold change [6]: -0.005
- log2 fold change [7]: 0.014
- log2 fold change [8]: 0.005
- log2 fold change [9]: -0.009
- log2 fold change [10]: -0.017

Target: RPS6KA1 (UniProt Q15418)
UniProt Q15418, sequence (Q15418 whole entry, looked up): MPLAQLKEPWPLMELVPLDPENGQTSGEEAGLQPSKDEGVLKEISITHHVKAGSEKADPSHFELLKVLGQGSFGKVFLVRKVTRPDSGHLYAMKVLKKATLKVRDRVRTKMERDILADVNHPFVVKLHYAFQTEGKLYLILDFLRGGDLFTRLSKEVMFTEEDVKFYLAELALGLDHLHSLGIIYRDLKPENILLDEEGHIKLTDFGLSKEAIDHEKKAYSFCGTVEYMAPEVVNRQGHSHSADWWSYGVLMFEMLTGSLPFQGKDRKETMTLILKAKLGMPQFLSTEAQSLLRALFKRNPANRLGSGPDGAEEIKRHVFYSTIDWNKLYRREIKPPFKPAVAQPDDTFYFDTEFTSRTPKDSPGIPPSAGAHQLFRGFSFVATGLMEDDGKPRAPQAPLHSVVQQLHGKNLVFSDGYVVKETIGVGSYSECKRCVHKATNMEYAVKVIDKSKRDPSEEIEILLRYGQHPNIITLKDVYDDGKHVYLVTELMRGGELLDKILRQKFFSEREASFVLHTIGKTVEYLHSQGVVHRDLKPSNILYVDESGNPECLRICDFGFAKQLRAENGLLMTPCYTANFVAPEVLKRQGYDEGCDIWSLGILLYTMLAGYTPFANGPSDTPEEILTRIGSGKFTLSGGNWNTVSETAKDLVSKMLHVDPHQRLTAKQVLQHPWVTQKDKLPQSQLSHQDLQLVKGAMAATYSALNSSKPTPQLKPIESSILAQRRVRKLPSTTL
- log2 fold change [1]: -0.037
- log2 fold change [2]: 0.204
- log2 fold change [3]: -0.113
- log2 fold change [4]: 0.078
- log2 fold change [5]: 0.031
- log2 fold change [6]: -0.045
- log2 fold change [7]: 0.002
- log2 fold change [8]: 0.256
- log2 fold change [9]: 0.093
- log2 fold change [10]: -0.028

Target: RDX (UniProt P35241)
- log2 fold change [1]: -0.003
- log2 fold change [2]: -0.006
- log2 fold change [3]: 0.037
- log2 fold change [4]: 0.048
- log2 fold change [5]: -0.008
- log2 fold change [6]: 0.047
- log2 fold change [7]: 0.013
- log2 fold change [8]: -0.007
- log2 fold change [9]: 0.002
- log2 fold change [10]: 0.006

Target: RPL36AL (UniProt Q969Q0)
- log2 fold change [1]: 0.034
- log2 fold change [2]: 0.038
- log2 fold change [3]: 0.094
- log2 fold change [4]: 0.055
- log2 fold change [5]: 0.04
- log2 fold change [6]: 0.329 (active)
- log2 fold change [7]: 0.058
- log2 fold change [8]: 0.01
- log2 fold change [9]: -0.026
- log2 fold change [10]: -0.009

Target: RBMX (UniProt P38159)
- log2 fold change [1]: 0.034
- log2 fold change [2]: -0.079
- log2 fold change [3]: -0.029
- log2 fold change [4]: -0.052
- log2 fold change [5]: -0.007
- log2 fold change [6]: 0.042
- log2 fold change [7]: 0.005
- log2 fold change [8]: 0.014
- log2 fold change [9]: 0.033
- log2 fold change [10]: -0.021

Target: SEC24D isoform 2 (UniProt O94855)
UniProt O94855, sequence (O94855 whole entry, looked up): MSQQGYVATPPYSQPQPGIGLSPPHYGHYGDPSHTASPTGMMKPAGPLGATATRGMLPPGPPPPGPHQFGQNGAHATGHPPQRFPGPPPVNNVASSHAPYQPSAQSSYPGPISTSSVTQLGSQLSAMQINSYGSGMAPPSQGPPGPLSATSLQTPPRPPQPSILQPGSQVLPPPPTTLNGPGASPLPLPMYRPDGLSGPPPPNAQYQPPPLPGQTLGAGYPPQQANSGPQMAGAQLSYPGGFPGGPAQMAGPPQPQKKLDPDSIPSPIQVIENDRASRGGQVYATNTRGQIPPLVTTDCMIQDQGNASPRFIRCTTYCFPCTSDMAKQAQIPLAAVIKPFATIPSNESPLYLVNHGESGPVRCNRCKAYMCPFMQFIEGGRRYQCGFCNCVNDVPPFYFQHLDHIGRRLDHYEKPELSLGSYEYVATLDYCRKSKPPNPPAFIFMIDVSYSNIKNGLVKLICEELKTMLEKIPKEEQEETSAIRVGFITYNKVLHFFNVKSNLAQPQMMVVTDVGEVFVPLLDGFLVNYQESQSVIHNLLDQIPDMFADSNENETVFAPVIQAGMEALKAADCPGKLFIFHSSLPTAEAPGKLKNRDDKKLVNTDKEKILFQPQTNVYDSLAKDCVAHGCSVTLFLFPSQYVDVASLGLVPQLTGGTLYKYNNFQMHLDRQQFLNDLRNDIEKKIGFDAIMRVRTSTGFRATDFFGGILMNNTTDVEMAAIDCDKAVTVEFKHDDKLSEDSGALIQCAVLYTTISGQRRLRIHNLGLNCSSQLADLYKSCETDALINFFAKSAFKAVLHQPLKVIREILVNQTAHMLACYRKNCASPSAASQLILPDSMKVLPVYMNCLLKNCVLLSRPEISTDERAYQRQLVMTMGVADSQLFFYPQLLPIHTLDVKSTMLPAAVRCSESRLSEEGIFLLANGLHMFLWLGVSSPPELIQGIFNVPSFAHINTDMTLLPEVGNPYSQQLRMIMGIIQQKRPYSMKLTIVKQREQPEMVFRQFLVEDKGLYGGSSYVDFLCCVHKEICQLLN
- log2 fold change [1]: -0.006
- log2 fold change [2]: -0.016
- log2 fold change [3]: -0.004
- log2 fold change [4]: -0.029
- log2 fold change [5]: 0.002
- log2 fold change [6]: 0.01
- log2 fold change [7]: 0.001
- log2 fold change [8]: -0.012
- log2 fold change [9]: -0.004
- log2 fold change [10]: 0.006

Target: QRSL1 (UniProt Q9H0R6)
UniProt Q9H0R6, sequence (Q9H0R6 whole entry, looked up): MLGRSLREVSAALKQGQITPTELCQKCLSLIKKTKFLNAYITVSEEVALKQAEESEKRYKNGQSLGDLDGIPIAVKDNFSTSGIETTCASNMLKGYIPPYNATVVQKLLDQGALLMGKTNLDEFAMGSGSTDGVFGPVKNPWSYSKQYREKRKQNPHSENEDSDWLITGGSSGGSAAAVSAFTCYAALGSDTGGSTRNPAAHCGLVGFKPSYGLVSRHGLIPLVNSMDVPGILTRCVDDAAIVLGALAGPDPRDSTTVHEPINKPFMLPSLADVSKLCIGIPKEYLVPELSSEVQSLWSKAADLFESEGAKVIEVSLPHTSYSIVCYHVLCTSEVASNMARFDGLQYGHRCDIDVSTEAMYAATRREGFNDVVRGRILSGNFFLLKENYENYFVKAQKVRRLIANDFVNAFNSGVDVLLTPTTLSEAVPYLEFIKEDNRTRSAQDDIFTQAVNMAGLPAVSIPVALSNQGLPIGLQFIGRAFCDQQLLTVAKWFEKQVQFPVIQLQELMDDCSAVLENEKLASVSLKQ
- log2 fold change [1]: -0.022
- log2 fold change [2]: 0.031
- log2 fold change [3]: -0.018
- log2 fold change [4]: 0.069
- log2 fold change [5]: 0.07
- log2 fold change [6]: -0.054
- log2 fold change [7]: -0.002
- log2 fold change [8]: 0.034
- log2 fold change [9]: -0.02
- log2 fold change [10]: -0.031

Target: SEC13 isoform 3 (UniProt P55735)
UniProt P55735, sequence (P55735 whole entry, looked up): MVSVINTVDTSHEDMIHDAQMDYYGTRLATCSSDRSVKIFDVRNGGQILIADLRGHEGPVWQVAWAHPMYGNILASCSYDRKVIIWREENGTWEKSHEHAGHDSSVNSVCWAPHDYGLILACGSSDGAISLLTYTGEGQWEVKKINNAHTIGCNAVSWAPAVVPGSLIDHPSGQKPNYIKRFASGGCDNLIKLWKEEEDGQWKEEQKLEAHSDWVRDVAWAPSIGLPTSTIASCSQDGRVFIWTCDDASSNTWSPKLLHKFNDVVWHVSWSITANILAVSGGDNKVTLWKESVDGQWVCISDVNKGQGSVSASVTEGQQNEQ
- log2 fold change [1]: -0.02
- log2 fold change [2]: 0.038
- log2 fold change [3]: -0.01
- log2 fold change [4]: 0.031
- log2 fold change [5]: 0.02
- log2 fold change [6]: 0.079
- log2 fold change [7]: -0.014
- log2 fold change [8]: 0.006
- log2 fold change [9]: 0.006
- log2 fold change [10]: -0.006

Target: RIOK2 (UniProt Q9BVS4)
- log2 fold change [1]: 0.002
- log2 fold change [2]: 0.034
- log2 fold change [3]: 0.01
- log2 fold change [4]: 0.537 (active)
- log2 fold change [5]: -0.023
- log2 fold change [6]: -0.054
- log2 fold change [7]: -0.013
- log2 fold change [8]: 0.05
- log2 fold change [9]: 0.198
- log2 fold change [10]: -0.03

Target: RAF1 isoform 2 (UniProt P04049)
- log2 fold change [1]: 0.054
- log2 fold change [2]: -0.005
- log2 fold change [3]: 0.169
- log2 fold change [4]: -0.094
- log2 fold change [5]: -0.022
- log2 fold change [6]: -0.06
- log2 fold change [7]: -0.036
- log2 fold change [8]: 0.063
- log2 fold change [9]: -0.021
- log2 fold change [10]: -0.008

Target: SBF1 isoform 4 (UniProt O95248)
- log2 fold change [1]: -0.018
- log2 fold change [2]: -0.041
- log2 fold change [3]: 0.092
- log2 fold change [4]: -0.046
- log2 fold change [5]: 0.047
- log2 fold change [6]: -0.103
- log2 fold change [7]: 0.162
- log2 fold change [8]: 0.12
- log2 fold change [9]: 0.039
- log2 fold change [10]: 0.091
